Sampled rows, rich in hits. Any-hit rate of the full collection: about 2.4%.
POLB inh – inhibitors of human DNA polymerase beta; P06746; Pol beta primer extension/strand displacement, fluorescence kinetic; Potency, µM (titrated, usually from 114 µM), for the others: top-dose activity change, negative = inhibition, usual class: inhibitors; 1.3% of 340,000 active; AID 485314; note: % is set by controls: 0 for no effect and ±100 for the full control effect
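Enzyme-only controls used 10 nM Pol beta; buffer lacking enzyme served as negative control. Compound preincubated 15 min, then 50 nM substrate added; 0 and 10 min reads at room temperature.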
POLH inh – blocks human DNA polymerase eta activity | 1.2% of 390,000 active | recombinant Pol eta, fluorescent DNA replication assay | Potency, µM (doses to about 114 µM), without a hit: top-dose activity change, negative = inhibition, most hits filed as inhibitors; note: % is set by controls: 0 for no effect and ±100 for the full control effect
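Pol eta at 10 nM preincubated with compounds 15 min at room temperature; reaction started with fluorescent substrate (50 nM final) and read kinetically at 0 and 10 min.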
Pol kappa inh – blocks human DNA polymerase kappa activity. Potency, µM (series often up to 107 µM), without a hit: top-dose activity, negative = inhibition, actives largely listed as inhibitors. purified Pol kappa, fluorescent DNA synthesis assay, 10 min. 0.53% of 400,000 active. AID 588579; note: % is set by controls: 0 for no effect and ±100 for the full control effect
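10 nM Pol kappa was preincubated with compounds for 15 min at room temperature. Reaction started with 50 nM (final) substrate. Fluorescence read kinetically at 0 and 10 min.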
L3MBTL1 inh – L3MBTL1 (human) inhibition | Q9Y468 | AlphaScreen L3MBTL1–H3K9me1 peptide binding | Potency, µM (top dose mostly 57.1 µM), inactives show top-dose activity, negative = inhibition, actives largely listed as inhibitors | 0.66% of 230,000 active; note: % is set by controls: 0 for no effect and ±100 for the full control effect; nearly all actives have a fitted effect of over 60% in size
Target sequence (Q9Y468 whole entry, looked up): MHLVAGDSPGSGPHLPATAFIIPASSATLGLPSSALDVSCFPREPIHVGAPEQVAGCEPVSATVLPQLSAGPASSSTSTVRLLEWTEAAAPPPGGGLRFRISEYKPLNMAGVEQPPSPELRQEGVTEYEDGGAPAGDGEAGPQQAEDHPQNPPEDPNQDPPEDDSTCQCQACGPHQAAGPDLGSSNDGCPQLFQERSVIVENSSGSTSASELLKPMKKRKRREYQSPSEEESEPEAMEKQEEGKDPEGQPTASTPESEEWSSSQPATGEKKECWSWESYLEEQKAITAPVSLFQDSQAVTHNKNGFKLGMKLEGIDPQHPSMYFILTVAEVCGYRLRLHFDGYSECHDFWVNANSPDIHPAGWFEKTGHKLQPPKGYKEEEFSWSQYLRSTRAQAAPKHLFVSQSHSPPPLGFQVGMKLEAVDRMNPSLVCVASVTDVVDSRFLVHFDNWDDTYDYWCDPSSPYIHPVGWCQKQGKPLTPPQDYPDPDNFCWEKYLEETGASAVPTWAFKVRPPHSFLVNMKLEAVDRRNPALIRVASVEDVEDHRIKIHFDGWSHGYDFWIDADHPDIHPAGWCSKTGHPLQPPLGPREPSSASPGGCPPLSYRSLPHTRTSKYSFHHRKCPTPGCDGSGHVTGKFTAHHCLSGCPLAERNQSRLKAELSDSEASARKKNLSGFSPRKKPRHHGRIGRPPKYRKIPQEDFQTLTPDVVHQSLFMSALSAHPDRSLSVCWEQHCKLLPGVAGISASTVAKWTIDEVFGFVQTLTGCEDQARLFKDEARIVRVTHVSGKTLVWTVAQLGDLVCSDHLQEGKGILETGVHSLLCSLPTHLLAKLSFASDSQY
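L3MBTL1 (50 nM) pre-complexed 30 min with biotinylated H3(1-15)K9me1 peptide (75 nM), then compounds added for 30 min at room temperature; AlphaScreen streptavidin donor/nickel chelate acceptor beads (10 ug/mL final) read after 30 min dark incubation.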
Pol iota inh – blocks human DNA polymerase iota activity; Q9UNA4; Pol iota fluorescent replication assay, 10 min; Potency, µM (top dose mostly 115 µM), for inactives: top-dose activity, negative = inhibition, actives largely listed as inhibitors; 1% of 390,000 active
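Pol iota at 10 nM preincubated 15 min with compounds at room temperature; reaction started with fluorescent substrate, 50 nM final. Fluorescence read kinetically at 0 and 10 min; buffer-only wells as negative control.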
* hit, by the source's call; ? = inconclusive; / = no result shown; ! = not active in a repeat; [ ] = remark or other dose. Calls come from the whole dose curve; as a rule, active = well fitted curve in the direction sought with a large enough effect; inconclusive = small, poorly fitted or top-dose-only effect, or another doubt; inactive = no such curve, though single readings can be large; an effect the other way counts as inactive or inconclusive. Potency is the fitted concentration of half-maximal effect.

SMILES	POLB inh	POLH inh	Pol kappa inh	L3MBTL1 inh	Pol iota inh
CCOC(=O)C(C)N1C(=O)S/C(=C/c2cc(C)n(-c3ccccn3)c2C)C1=O (configuration not stated)	-3.3%	-19.5%	89.1µM*	/	-4.9%
O=c1c(O)c(-c2cc(O)c(O)c(O)c2)oc2cc(O)ccc12	/	/	0.238µM*	/	/
Oc1cc(Nc2ccncc2)cc2cccnc12	/	-7.2%	-21.3%	22.4µM*	?
CCc1nnc(NS(=O)(=O)c2ccc(NC(=O)/C=C/c3ccc(OC)cc3OC)cc2)s1	56.2µM*	?	?	-13.7%	?
Cc1cc(C)nc(SCc2ccc(C(=O)O)o2)n1	24.4%	4.5%	-5.9%	/	-15.4%
Cc1cc(Cl)ccc1NNC(N)=S	10.0%	-9.0%	-7.1%	/	14.1µM*
C=CCn1nc([N+](=O)[O-])nc1Sc1cccc2cccnc12	-29.0%	-10.3%	-10.0%	28.2µM*	22.5%
CN(Cc1ccco1)c1ccnc(-c2cccnc2)n1	/	/	25.1µM*	/	/
Cc1ccc2cc(N)ccc2n1	?	-4.1%	3.5%	-9.5%	91.6%
O=C1NN(c2ccccc2)C(=O)/C1=C/c1coc2ccccc2c1=O	-21.1%	?	?	-8.6%	?
CC[Si](CC)(CC)O[C@H]([C@@H](C)COCOC)[C@@H](C)COCc1ccc(OC)cc1	/	/	-4.1%	/	30.0%
Cc1cc(C)c(O)c(-c2cc(C(=O)Nc3cccnc3)[nH]n2)c1	56.2µM*	-15.4%	-10.9%	-19.0%	?
O=C(CCS(=O)(=O)c1ccccc1)Nc1nc2cc3c(cc2s1)OCO3	?	?	-17.5%	-15.8%	70.8µM*
CCOc1ccccc1C1Nc2ccccc2-c2nnc(SCc3ccccc3)nc2O1 (configuration not stated)	16.9%	-26.2%	9.3%	/	25.4%
COc1ccc2nc(SCC(=O)Nc3ccccc3)[nH]c2c1	28.2µM*	-15.2%	-11.0%	-10.8%	-15.2%
COc1ccc(N(C(=O)c2ccc(OC)c(OC)c2)S(=O)(=O)c2ccc(Cl)cc2)cc1	-2.2%	-15.7%	79.4µM*	/	89.1µM*
O=C(/C=C/c1ccccc1)NCc1ccc2c(c1)OCO2	11.3%	-18.6%	-10.1%	/	9.1%
CN(C)[C@H]1C(=O)C(C(=O)NCN2CCCC2)=C(O)[C@]2(O)C(=O)C3=C(O)c4c(O)cccc4[C@@](C)(O)[C@H]3C[C@@H]12	/	/	4.74µM*	/	/
Cc1ccccc1NC(=O)CSc1nc2c(oc3ccccc32)c(=O)n1-c1ccccc1F	9.0%	-13.6%	-19.0%	/	9.6%
Cc1ccc(NC(=O)CN2C(=O)S/C(=C\c3cc(C)n(-c4ccc(C(=O)O)cc4)c3C)C2=O)cc1	79.4µM*	79.4µM*	-5.1%	-17.7%	?
COc1ccc2nc(N3CCCCC3)c(/C=C3\SC(=S)NC3=O)cc2c1	-21.1%	35.5µM*	8.3%	?	-10.9%
CCCCc1nn2c(=O)cc(COC(=O)c3ccc(NC(=O)CCc4ccccc4)cc3)nc2s1	7.7%	-4.9%	-4.8%[60.1 µM]	/	-0.9%
C#CCOCCOCCOCCNc1nc(N2CCN(C(=O)Cn3cc(CCCCN)nn3)CC2)nc(N2CCN(C(=O)[C@H](C)n3cc(CCC(=O)O)nn3)CC2)n1	/	-10.2%	15.9%	/	18.5%
O=C(O)C(O)c1ccco1 (configuration not stated)	2.24µM*	3.55µM*	20µM*	5.01µM*	?
O=C1NC[C@H](Cc2ccccc2)N(CC2CCN(CCc3ccc(-c4ccccc4)cc3)CC2)C1=O	/	-3.4%	0.8%	/	-18.3%
SMILES	POLB inh	POLH inh	Pol kappa inh	L3MBTL1 inh	Pol iota inh
Cc1ccc(NC(=O)CS(=O)CC(=O)NC(C)CCc2ccco2)cc1Cl (configuration not stated)	31.6µM*	?	-28.5%	-4.2%	-38.7%
O=C1C(c2ccccc2)=[N+]([O-])c2ccccc21	/	?	-24.7%	?	8.91µM*
COc1ccc(/C=C2\Oc3cc(OCC(=O)N4CCC[C@H]4C(=O)O)ccc3C2=O)c(OC)c1	28.6%	-11.0%	?	/	?
Cc1cccc(-n2c(-c3ccccc3)cn3c4c(=O)[nH]c(=O)n(C)c4nc23)c1	-1.3%	-3.1%	5.1%	/	36.7%
CCOC(=O)Cc1cc(=O)n2[nH]c(C)c(-c3ccccc3)c2n1	?	4.9%	?	3.9%	?
O=C(COC(=O)c1cc(-c2ccc(Cl)s2)nc2ccccc12)NCc1ccco1	1.4%	20µM*	-10.1%	/	?
O=C(C[n+]1ccccc1Br)c1ccc2c(c1)CCCC2	/	/	?	/	70.8µM*
CCOc1cc(/C=C2\COc3ccccc3C2=O)cc(Br)c1OCC(=O)N(C)C	-24.5%	?	0.8%	/	17.8µM*
Cc1cccc(CSC2=NCCN2S(=O)(=O)c2ccc(F)cc2)c1	-7.9%	-9.6%	-17.6%	/	?
CC(=O)ON(C(C)=O)c1ccc(/C=C2/C=Cc3ccccc32)cc1	/	/	-12.5%	/	8.2%
CCCCCCC[n+]1ccc(/C=C/c2c(C)[nH]c3ccccc23)c2ccccc21	/	/	?	/	79.4µM*
Cc1ccc(C)n1-c1ccc(C(=O)Nc2ccccc2)cc1	-17.3%	-8.3%	-5.0%	-5.9%	?
COc1ccc(-c2c3c(=O)n(C)c(=O)n(C)c3c3c(-c4cccc(C)c4)nc4ccccc4n23)cc1	5.2%	-20.8%	4.2%	/	26.7%
COc1ccc(C(=O)COC(=O)CCNS(=O)(=O)c2ccccc2)c(OC)c1	/	?	-21.9%	?	50.1µM*
CC(=O)Nc1ccc(-c2cn3cc(C)ccc3n2)cc1	13.3%	-15.2%	-8.5%	3.4%	3.1%
CC(C)CCC(C(=O)O)C(C)CC(=O)NNC(=O)c1ccco1 (configuration not stated)	?	-8.6%	9.3%	28.2µM*!	38.9%
O=C(OC1Cc2c(O)cc(O)cc2OC1c1cc(O)c(O)c(O)c1-c1c(C2Oc3cc(O)cc(O)c3CC2O)cc(O)c(O)c1O)c1cc(O)c(O)c(O)c1 (configuration not stated)	/	/	0.794µM*	/	/
CCOc1ccccc1NC(=O)Cn1nc(N2CCN(c3ccccc3)CC2)ccc1=O	4.8%	-16.8%	0.4%	/	-12.1%
N=c1c(C(=O)NCc2ccc(F)cc2)cc2c(=O)n3ccccc3nc2n1Cc1ccco1	?	39.8µM*	?	-8.9%	17.8µM*
